Assay outcomes from PubChem.
The list is not random: actives were taken first. Their share in the collection is about 3.4%.
VDR inh – inhibitors of human vitamin D receptor. Potency, µM, without a hit: max response, negative = inhibition, usual class: inhibitors. VDR-SRC2-3 peptide fluorescence polarization, 2 h. AID 504847. P11473. 400,000 tested, 0.93% active; further: on the % scale 0 is the no-effect control and ±100 the full control effect
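FP read-out; VDR + SRC2-3 coactivator peptide; 23 nl compound by pintool; 2 h RT incubation; reagents held at 4 deg C, protected from light.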
PLK1 PBD inh – PLK1 (human) polo-box domain binding inhibition | P53350 | Plk1 PBD binding of FITC phosphopeptide, fluorescence polarization | Potency, µM, for inactives: max response, negative = inhibition, hits mostly inhibitors | 360,000 tested, 2.8% active; further: series mostly up to about 57 µM; on the % scale 0 is the no-effect control and ±100 the full control effect; nearly all actives have a fitted effect of over 65% in size
Mito fusion yeast – blocks mitochondrial division or promotes mitochondrial fusion; S. cerevisiae fusion-defective mutant growth rescue, CellTiterGlo 48 h; Potency, µM (series often up to 46.1 µM), for inactives: at the highest dose growth rescue (activation), most hits filed as activators; 320,000 tested, 0.23% active; further: % of control where 0% means no effect; nearly all actives have a fitted effect of over 45% in size
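Luminescent cell viability in 1536-well qHTS format served as the measure of rescued growth in ts fusion-mutant S. cerevisiae cultured on non-fermentable YPEG for 48 hours at 37C.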
PKM2 act – increases activity of human pyruvate kinase M2. 260,000 tested, 0.34% active. P14618. purified PKM2, Kinase-Glo ATP luminescence, activation; response scale: 0% is enzyme alone, no compound. AID 1631. Potency, µM (doses to about 57.5 µM), without a hit: at the top dose activation, most hits filed as activators; further: on the % scale 0 is the no-effect control and ±100 the full control effect; nearly all actives have a fitted effect of over 55% in size
Target sequence (P14618 whole entry, looked up): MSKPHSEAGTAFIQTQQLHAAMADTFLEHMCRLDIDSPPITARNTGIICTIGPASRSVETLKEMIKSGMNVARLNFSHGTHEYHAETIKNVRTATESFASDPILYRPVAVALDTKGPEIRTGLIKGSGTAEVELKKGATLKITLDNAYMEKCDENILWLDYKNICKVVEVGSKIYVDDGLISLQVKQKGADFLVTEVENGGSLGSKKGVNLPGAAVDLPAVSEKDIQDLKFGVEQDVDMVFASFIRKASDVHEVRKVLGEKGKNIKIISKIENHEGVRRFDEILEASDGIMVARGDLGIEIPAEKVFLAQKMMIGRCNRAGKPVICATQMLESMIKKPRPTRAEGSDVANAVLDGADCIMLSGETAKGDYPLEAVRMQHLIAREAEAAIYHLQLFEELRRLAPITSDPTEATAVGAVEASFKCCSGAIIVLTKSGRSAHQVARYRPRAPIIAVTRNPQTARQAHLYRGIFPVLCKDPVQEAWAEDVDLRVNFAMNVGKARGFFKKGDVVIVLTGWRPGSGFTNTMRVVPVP
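Kinase-Glo luminescence reports ATP generated from ADP (0.1 mM) and PEP (0.5 mM) by purified hPK-M2 after 1 h at room temperature, pH 7.2 imidazole buffer; intermediate enzyme activity allows detecting inhibitors and activators.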
KAT2A inh – blocks human GCN5L2 histone acetyltransferase | GCN5L2 HAT assay, ThioGlo1 CoA-SH fluorescence | Potency, µM (series often up to 58.9 µM), for inactives: at the highest dose activity change, negative = inhibition, hits mostly inhibitors | 390,000 tested, 0.21% active; further: on the % scale 0 is the no-effect control and ±100 the full control effect
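Titration-based screen in which CoA formation is detected via maleimide probe ThioGlo1 (50uM) turning fluorescent on thiol reaction; substrates H3(1-25) 75uM and acetyl-CoA 70uM, GCN5L2 20nM, 20 min incubation at room temperature.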
GLS inh – inhibitors of human glutaminase (GLS) | O94925 | GLS enzymatic activity, qHTS titration | Potency, µM (top dose mostly 45.5 µM), without a hit: at the highest dose activity change, negative = inhibition, usual class: inhibitors | 410,000 tested, 0.21% active; further: on the % scale 0 is the no-effect control and ±100 the full control effect
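Assay buffer: 45 mM KH2PO4 pH 8.2, 0.02% Tween-20. hKGA acts on L-glutamine (1 mM solution added); product glutamate is reported by an oxidase/peroxidase Amplex Red coupling, with fluorescence taken at baseline and 30 min.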
TbPYK confirm – Trypanosoma brucei pyruvate kinase inhibition, cherry-pick confirmation; shares compounds with PLK1 PBD inh; recombinant TbPYK, Kinase-Glo ATP luminescence; Potency, µM (top dose mostly 76.9 µM), for inactives: top-dose activity change, negative = inhibition, most hits filed as inhibitors; 890 tested, 67% active; further: on the % scale 0 is the no-effect control and ±100 the full control effect; nearly all actives have a fitted effect of over 70% in size
TbPYK ADP-Glo – inhibits T. brucei pyruvate kinase in orthogonal ADP-Glo assay | recombinant TbPYK, ADP-Glo luminescence, 60 min | Potency, µM (highest dose often 76.9 µM), inactives show top-dose activity change, negative = inhibition, usual class: inhibitors | shares compounds with PLK1 PBD inh | 890 tested, 62% active; further: on the % scale 0 is the no-effect control and ±100 the full control effect; nearly all actives have a fitted effect of over 75% in size
* marks the source's active call; other numbers are inactive results; ? = inconclusive; . = no result shown; [ ] = dose if it differs, or a comment. The call rests on the fitted dose curve; in most records, active means well fitted curve in the direction sought with a large enough effect; inconclusive means small, poorly fitted or top-dose-only effect, or another doubt; inactive means no such curve, though single readings can be large; an effect the other way counts as inactive or inconclusive. Potency means the concentration at half of the fitted maximal effect.

SMILES	VDR inh	PLK1 PBD inh	Mito fusion yeast	PKM2 act	KAT2A inh	GLS inh	TbPYK confirm	TbPYK ADP-Glo
O=S(=O)(c1c(F)cccc1F)N1CCCC2CCCCC21 (stereo not given)	-5%	0%	13%	.	-4%	3%	.	.
Cc1ccc(C2=CSC3=NCCN23)c(C)c1	-3%	?	1%	4%	-6%	19%	13µM*	16µM*
CCOC(=O)C1=C(C)NC(C)=C(C(=O)OC)[C@@H]1c1cccc([N+](=O)[O-])c1	?	.	.	.	0%[21.4 µM]	.	.	.
CC(C)(C)OC(=O)N(Cc1ccccc1)Cc1ccccc1OCc1cccc(NC(=O)C2CCC2)c1	-6%	1%	.	.	.	-6%	.	.
O=C(O)c1cccc(-c2ccccc2)c1O	-9%	0%	.	.	.	7%	.	.
O=C1C=CC2=C3c4cc(O)c(O)cc4CC3(O)COC2=C1O (stereo not given)	?	27µM*	.	.	.	?	7.1µM*	4µM*
S=C1SCN(Cc2ccccc2)CN1Cc1ccco1	.	12µM*	.	.	.	-2%	?	?
CN(C)c1ccc(C=c2c3cc(O)ccc3n3c2cc(-c2ccccc2)[n+]3C)cc1	-26%	?	.	.	.	-10%	.	.
CCOC(=O)c1cc(-c2ccccc2)nn1CC1CC(c2cccnc2)=NO1 (stereo not given)	-6%	2%	.	.	.	0%	.	.
COc1ccc(CCNC(=O)/C=C/c2ccco2)cc1	89µM*	0%	-2%	0%	?	19%	?	?
CCc1ccc(NC(=O)NCC2CCN(c3ccc(OC)cc3)C2)cc1 (stereo not given)	2%	-10%	-4%	4%	2%	15%	?	-29%
COc1cccc2c1C(=O)c1c(O)c3c(c(O)c1C2=O)C[C@@](O)(C(=O)CO)C[C@@H]3OC1C[C@@H](N)[C@H](O)[C@H](C)O1 (stereo not given in full)	1%	.	.	.	-19%	.	.	.
O=C1C(=Cc2cccn2-c2ccccc2)C(=O)c2ccccc21	-24%	-7%	.	-16%	-8%	1%	.	.
Cc1ccc(/C=C/C(=O)NCCc2cccc(Cl)c2)o1	79µM*	30µM*	-6%	5%	?	49%	3.5µM*	4µM*
O=C(NCCCNC(=O)c1cccs1)c1cccs1	?	2.7µM*	0%	-4%	-1%	?	-5%	-9%
O=C(O)c1cc(O)ccc1N=Nc1ccccc1	-8%	-1%	13%	-2%	-24%	23%	.	.
O=C(c1ccc(Cl)cc1)c1ccc(CN2C(=O)c3ccccc3C2=O)o1	4%	2%	13%	1%	1%	3%	.	.
Cc1ccc(N2C(=O)c3sc4nnc(C)c(=O)n4c3C2=O)cc1	2%	-4%	-13%	-8%	0%	-2%	.	.
N#Cc1cc(-c2ccccc2)nn1-c1ccccc1	?	6µM*	-3%	-18%	?	-10%	2.5µM*	3.2µM*
CC1=CC(=O)C=CC1=Nc1ccc(N(C)C)cc1	.	?	.	.	.	20%	22µM*	-16%
Cc1ccc(CN2CCN(C(=O)C3CCCO3)CC2)cc1 (stereo not given)	-3%	-1%	-5%	1%	-17%	1%	.	.
